Assay results published in PubChem BioAssay.
Entries with a potency or affinity are not part of this list. A number with no mark means an inactive call. Activity calls are given as the source filed them.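 The calls were made as follows, unless noted: active = a dose-response fit showing signal loss, with half-maximal concentration no higher than twice the top tested dose; inconclusive = flat fit between 30% and 70% signal loss, or poor fit; inactive = the rest.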

How the values were obtained:
[1] = inducers of Cryptococcus neoformans cell lysis, dose response, AK release luminescence, cherry-picks (AID 687000;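 active = fitted dose curve reaches 40% lysis signal rise at or below the highest valid concentration tested for that sample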;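 also: luminescent detection of adenylate kinase leaking from lysed yeast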)
[2] = HepG2 cell cytotoxicity, dose response, cytotoxicity control, cherry-picks, set 2 (AID 687002)
[3] = HeLa cell cytotoxicity, dose response, cytotoxicity control, ATP luminescence, cherry-pick samples (AID 687004;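 active = a fitted half-maximal concentration no higher than twice the top valid tested dose, with signal falling as cells die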)
[4] = HepG2 cell cytotoxicity, dose response, cytotoxicity control, plate reader, cherry-pick, antagonist series (AID 743416; call rule not given here)

SMILES	outcome [1]	outcome [2]	outcome [3]	outcome [4]
COC(=O)C1=C(C)N(Cc2ccc(F)cc2)C(=S)NC1c1cccc(OC)c1 (stereo unspecified)	inactive	inactive	inactive	
Cc1cccc(OCC(=O)NCc2ccc(F)cc2)c1	inactive	inactive	inactive	
O=C(NC(=S)Nc1ccccc1N1CCOCC1)c1ccc([N+](=O)[O-])cc1	inactive	inactive	inactive	
O=c1nc(-c2ccccc2)c2ccccc2[nH]1	inactive	inactive	inactive	
COC(=O)C1=C(C)N(Cc2ccc(Cl)cc2)C(=S)NC1c1cccc(OC)c1 (stereo unspecified)	inactive	inactive	inactive	
CCOC(=O)CNC(=O)CSc1ncnc2c1cnn2-c1ccc(C)cc1	inactive	inactive	inactive	
CCCNC(=O)C[C@H]1CC[C@H]2[C@@H](COC[C@@H](O)CN2S(=O)(=O)c2ccc(Oc3ccccc3)cc2)O1	inactive	inactive	inactive	
CNC[C@H]1Oc2ncc(C#CCC(C)C)cc2C(=O)N([C@H](C)CO)C[C@H]1C	inactive	inactive	inactive	
COc1ccc(NC(=O)CN2CCN(S(=O)(=O)c3ccc(C(C)C)cc3)CC2)cc1OC	inactive	inactive	inactive	
CO[C@@H]1CN(C)C(=O)c2cc(NC(=O)C3CCOCC3)ccc2OC[C@H](C)NC[C@@H]1C	inactive	inactive	inactive	
CN1C[C@@H]2C(c3ccc(C(F)(F)F)cc3)C3(c4ccccc4)CC2(C3)[C@H]1c1ccccc1 (stereo partly specified)	inactive	inactive	inactive	
COc1ccc(NC(=O)N(C)C[C@H]2OCCCC[C@@H](C)Oc3ccc(NC(=O)c4ccccc4)cc3C(=O)N([C@H](C)CO)C[C@H]2C)cc1	inactive	inactive	inactive	
C[C@H]1CN([C@@H](C)CO)C(=O)c2cc(-c3ccccc3)cnc2O[C@@H]1CN(C)C(=O)c1ccccn1	inactive	inactive	inactive	
O=C1CCC(C(=O)Nc2cccc3ccccc23)N1 (stereo unspecified)	inactive	inactive	inactive	
Cc1ccc(N(CC(=O)NCCSCc2ccco2)S(=O)(=O)c2ccc(F)cc2)cc1	inactive	inactive	inactive	
C[C@@H]1CN([C@@H](C)CO)C(=O)c2cc(NC(=O)C3CC3)ccc2O[C@H]1CN(C)Cc1ccc2c(c1)OCO2	inactive	inactive	inactive	
COc1ccc(CN(C)C[C@@H]2OCCCC[C@@H](C)Oc3ccc(NC(=O)c4ccccc4)cc3C(=O)N([C@H](C)CO)C[C@@H]2C)cc1	inactive	inactive	inactive	
CNC[C@@H]1Oc2c(NS(=O)(=O)c3ccc(Cl)cc3)cccc2C(=O)N([C@H](C)CO)C[C@H]1C	inactive	inactive	inactive	
O=C(c1cccnc1)N1C[C@H]2[C@@H](c3ccccc31)[C@@H](CO)N2C(=O)Nc1ccc(F)cc1	inactive	inactive	inactive	

SMILES	outcome [1]	outcome [2]	outcome [3]	outcome [4]
Cc1ccc(S(=O)(=O)N[C@H]2CC[C@H](CC(=O)NCc3ccccc3F)O[C@H]2CO)cc1	inactive	inactive	inactive	
Cc1cccc(C)c1NC(=S)NN(Cc1ccccc1)c1ccccc1	inactive	inactive	inactive	
O=C(CN(c1ccccc1)S(=O)(=O)c1ccc(F)cc1)N1CCCCCC1	inactive	inactive	inactive	
Cc1ccc(C2CCN(C(=S)NC3CCCCC3)C2)cc1 (stereo unspecified)	inactive	inactive	inactive	
COc1ccc(NC(=O)c2cn(C)c(=O)c3cc(OC)c(OC)cc23)c(OC)c1	inactive	inactive	inactive	
Cc1ccc(C)c(NC(=O)C2(C)CCN2C(=O)C(C)C)c1 (stereo unspecified)	inactive	inactive	inactive	
C[C@H](CO)N1C[C@H](C)[C@H](CN(C)S(=O)(=O)c2cn(C)cn2)Oc2ncc(/C=C/c3ccccc3)cc2C1=O	inactive	inactive	inactive	
C/C=C/c1ccc([C@@H]2[C@@H](C#N)N(S(=O)(=O)c3cccc(F)c3)[C@@H]2CO)cc1	inactive	inactive	inactive	
CC(C)NC(=O)N(C)C[C@H]1Oc2c(NS(=O)(=O)c3ccc(Cl)cc3)cccc2C(=O)N([C@@H](C)CO)C[C@@H]1C	inactive	inactive	inactive	
COC(=O)C1=C(C)N(Cc2ccccc2)C(=O)N[C@H]1c1cccc(F)c1	inactive	inactive	inactive	
Cc1noc(C)c1NC(=O)N(C)C[C@H]1OCCCC[C@@H](C)Oc2ccc(NC(=O)NC(C)C)cc2C(=O)N([C@H](C)CO)C[C@H]1C	inactive	inactive	inactive	
O=C(COc1ccccc1)NCc1ccc2c(c1)OCO2	inactive	inactive	inactive	
Cc1ccc(C(=O)Nc2ccc3ncccc3c2)cc1				inactive
Cc1cc(C)c(NC(=O)C2CCCN2CCC(C)C)c(C)c1 (stereo unspecified)		inactive		
COC(=O)C1=C(C)N(Cc2ccc(Cl)cc2)C(=S)NC1c1ccccc1 (stereo unspecified)		inactive	inactive	
COC(=O)C1=C(C)N(Cc2ccc(F)cc2)C(=S)NC1c1ccc(Cl)cc1 (stereo unspecified)		inactive		
COC(=O)C1=C(C)N(Cc2ccc(F)cc2)C(=S)NC1c1ccc(F)cc1 (stereo unspecified)		inactive		
CCC(=O)N(C)C[C@@H]1Oc2cc(C#CC(C)(C)O)ccc2S(=O)(=O)N([C@@H](C)CO)C[C@H]1C		inactive	inactive	
Cc1ccc2nc(C)c3c(c2c1)OC(C(C)(Cl)Br)C3 (stereo unspecified)		inactive		

SMILES	outcome [1]	outcome [2]	outcome [3]	outcome [4]
S=C(Nc1cccc(Cl)c1)Nc1ccccc1Oc1ccccc1		inactive	inactive	
CCCCNC(=S)N/N=C/c1ccc(C#N)cc1		inactive	inactive	
CC(C)c1ccccc1NC(=S)NN(Cc1ccccc1)c1ccccc1		inactive		
CCc1ccc(C(C)NC(=S)NCc2ccc(F)cc2)cc1 (stereo unspecified)		inactive	inactive	
O=C(CN(c1ccc(F)cc1)S(=O)(=O)c1ccccc1)N1CCOCC1		inactive	inactive	
CC(C)CC1(C)N=C(c2ccccc2)C(=S)N1 (stereo unspecified)		inactive	inactive	
O=C(C[C@H]1CC[C@@H]2[C@H](COC[C@@H](O)CN2C(=O)c2cnccn2)O1)NCc1ccc(Oc2ccccc2)cc1		inactive	inactive	
COc1cccc(C(=O)NC(=S)Nc2ccccc2N2CCOCC2)c1		inactive	inactive	
COC(=O)C1=C(C)N(Cc2ccccc2)C(=S)N[C@H]1c1cccc(C(F)(F)F)c1		inactive		
COC(=O)C1=C(C)N(CC(C)C)C(=S)NC1c1ccc(F)cc1 (stereo unspecified)		inactive	inactive	
O=C(C1CCOCC1)N1CC[C@@H]2[C@@H](CO)Nc3ccc(Br)cc3[C@@H]21		inactive	inactive	
COC(=O)C1=C(C)N(Cc2ccccc2)C(=S)N[C@H]1c1cccc(F)c1		inactive		
COC(=O)C1=C(C)N(Cc2ccc(F)cc2)C(=S)NC1c1ccccc1 (stereo unspecified)		inactive	inactive	
O=C(COC(=O)CCC1CCCC1)Nc1nc2c(F)c(F)c(F)cc2s1		inactive	inactive	
COC(=O)C1=C(C)N(Cc2ccc(F)cc2)C(=S)NC1c1cccc(F)c1 (stereo unspecified)		inactive	inactive	
Cc1cc(Cl)ccc1NC(=S)NCc1ccc(F)cc1		inactive	inactive	
Cc1cc(C)c(NC(=O)C2CCCN2C(=O)NC2CCCCC2)c(C)c1 (stereo unspecified)		inactive	inactive	
S=C(NCc1ccccc1)NCC1COc2ccccc2O1 (stereo unspecified)		inactive	inactive	
Cc1ccc(OCCn2c(=S)[nH]c3ccccc32)c(C(C)C)c1		inactive		
